A number with no mark means an inactive call. Activity calls are given as the source filed them.
Test: plasmodial surface anion channel blockers, osmotic lysis – cell-based, P. falciparum Indochina, OD700, 1 h, primary screen (AID 1154)
Conditions: P. falciparum Indochina infected RBC osmotic lysis, higher = more signal, called active from +8 up or from −8 down

SMILES	z-score
[N-]=[N+]=Nc1ccccc1C[C@@]1(C(=O)NCC(O)CO)N=C(c2ccc(OCCCO)cc2)O[C@@H]1c1ccccc1 (stereo not given in full)	26.6 (active)
C=C(CCCC)/C(=C/C[C@H](OC(=O)c1ccncc1)c1cccc(OCCO)c1)c1cnc2ccccc2c1	23.9 (active)
COCCOC(=O)N1C(=O)[C@@]2(c3cc(C#Cc4ccc(OC)cc4)ccc31)[C@H](c1ccc(OCCO)cc1)N1[C@H](c3ccccc3)[C@H](c3ccccc3)OC(=O)[C@H]1[C@@H]2C(=O)NC[C@H](O)c1ccccc1	4.14
CCOC(=O)C1=CC[C@@H](c2ccc(OC)cc2)N(S(=O)(=O)c2ccc(C)cc2)[C@H]1c1ccc(C)cc1	0.833
COCCOC(=O)N1C(=O)[C@@]2(c3cc(C#CCCO)ccc31)[C@H](c1ccc(OCCO)cc1)N1[C@H](c3ccccc3)[C@H](c3ccccc3)OC(=O)[C@H]1[C@@H]2C(=O)N1CCCCCCC1	1.96
COC(=O)[C@@]1(Cc2ccc(F)cc2)[C@H]2c3cc(C(=O)N4CCCC4)n(Cc4cc(F)cc5c4OCOC5)c3C[C@H]2CN1C(=O)c1ccccc1	3.29
C=C(CCCC)/C(=C/C[C@H](OC(=O)c1ccncc1)c1ccc(OCCO)cc1)c1cnc2ccccc2c1	26.5 (active)
C=CCOC(=O)[C@@H]1[C@H]2C(=O)O[C@H](c3ccccc3)[C@H](c3ccccc3)N2[C@H](c2ccc(OCCOC(=O)[C@H]3C[C@H]4C(=O)N5CCC[C@H]5C(=O)N4[C@H]3c3cccc(OCCO)c3)cc2)[C@@]12C(=O)Nc1ccc(I)cc12	1.72
COc1ccc([Si](C)(C)[C@H]2[C@H](CC(=O)N3Cc4ccccc4C[C@H]3CO)O[C@@]3(C(=O)N(C)c4c(Br)cc(C)cc43)[C@@H]2C)cc1	9.31 (active)
CCCC[C@H]1OB(O)C[C@H]2C1=C(COc1ccccc1)C[C@H]1C(=O)C=CC(=O)[C@H]12	1.49
COCCOC(=O)N1C(=O)[C@@]2(c3cc(C#CCC(C(=O)OC)C(=O)OC)ccc31)[C@H](C(=O)Nc1nc3ccccc3s1)[C@H]1C(=O)O[C@H](c3ccccc3)[C@H](c3ccccc3)N1[C@@H]2c1ccc(O)cc1	1.3
COC(=O)[C@@]1(Cc2ccc(OC)cc2)[C@H]2c3cc(C(=O)N4CCCC4)n(Cc4ccc(Cl)c(C(F)(F)F)c4)c3C[C@H]2CN1C(=O)c1ccccc1	1.24
Cc1ccc(F)cc1S(=O)(=O)N[C@H]1CCN(Cc2ccc(OC(C)C)cc2)C1	2.31
COCCOC(=O)N1C(=O)[C@@]2(c3cc(C#CCNC(N)=O)ccc31)[C@H](C(=O)Nc1nc3ccccc3s1)[C@H]1C(=O)O[C@H](c3ccccc3)[C@H](c3ccccc3)N1[C@@H]2c1ccccc1OCCO	2.15
CCCCC(O)C1C=CC2C(=O)N(c3ccccc3)C(=O)C2N1Nc1ccc([N+](=O)[O-])cc1 (stereo not given)	14.2 (active)
CCCN1C(=O)[C@@]2(c3ccc([N+](=O)[O-])cc3)CC(=O)N(CC34CC5CC(CC(C5)C3)C4)[C@@H]2c2ccc(CO)cc21	0.336
O=C1C=C(c2ccccc2)C(=O)C2=C1CC([C@H]1Oc3ccccc3S(=O)(=O)N3CCC[C@@H]13)=CC2	2.36
O=C1[C@H]2C=C(I)[C@H](C[C@@H]2OCCCCCCO)[C@@]12CO2	5.11

SMILES	z-score
N#Cc1ccc(-c2cccc(=O)o2)cc1	3.14
N#Cc1ccc(NN2C(C(O)C3CC=CCC3)C=CC3C(=O)N(c4ccccc4)C(=O)C32)cc1 (stereo not given)	16.9 (active)
COC(=O)C(CC#Cc1ccc2c(c1)[C@]1(C(=O)N2)[C@H](c2ccc(OCCO)cc2)N2[C@H](c3ccccc3)[C@H](c3ccccc3)OC(=O)[C@H]2[C@@H]1C(=O)N1CCCCCCC1)C(=O)OC	7.3
COCCOC(=O)N1C(=O)[C@@]2(c3ccccc31)[C@H](c1ccc(O)cc1)N1[C@H](c3ccccc3)[C@H](c3ccccc3)OC(=O)[C@H]1[C@@H]2C(=O)N1CCCCCCC1	-0.0501
COc1ccc(C(O)C2C=CC3C(=O)N(c4ccccc4)C(=O)C3N2Nc2ccc([N+](=O)[O-])cc2)c2ccccc12 (stereo not given)	9.23 (active)
O=C1c2ccccc2[C@@]2(Cc3ccccc3N(Cc3ccccc3)C2=O)[C@H](c2ccc(CO)cc2)N1Cc1ccccc1Cl	0.705
O=C1[C@@H]2[C@@H](CC(COc3ccccc3)=C([C@H](O)CCc3ccccc3)[C@@H]2CO)C(=O)N1Cc1ccccc1	27.8 (active)
COCCOC(=O)N1C(=O)[C@@]2(c3cc(C#CCC(C(=O)OC)C(=O)OC)ccc31)[C@H](C(N)=O)[C@H]1C(=O)O[C@H](c3ccccc3)[C@H](c3ccccc3)N1[C@@H]2c1ccc(O)cc1	26.5 (active)
CN(C)CCCNC(=O)[C@@]1(C)c2ccccc2C(=O)N(Cc2ccc(OC(F)(F)F)cc2)[C@H]1c1ccc(CO)cc1	1.53
CCCC=C(CCC)[C@@H](NC(=O)OCC(C)C)c1ccc(C(=O)OC)cc1	-1.17
COc1ccc(CCNC(=O)[C@@H]2c3ccccc3C(=O)N(Cc3ccccc3OC)[C@H]2c2ccc(CO)cc2)cc1	3.02
CCCC#C[Si](O[C@H](CC)c1cn(Cc2ccccc2)nn1)(C(C)C)C(C)C	0.708
[N-]=[N+]=NCc1ccccc1[C@@H]1OC(c2ccc(OCCCO)cc2)=N[C@]1(Cc1ccccc1N=[N+]=[N-])C(=O)O	22.9 (active)
CN(C)CCCNC(=O)[C@@H]1c2ccccc2C(=O)N(Cc2ccccc2C(F)(F)F)[C@H]1c1ccc(CO)cc1	2.54
C=CCNC(=O)[C@H]1[C@@H]2C(=O)O[C@@H](c3ccccc3)[C@@H](c3ccccc3)N2[C@@H](c2ccc(OCCO)cc2)[C@]12C(=O)Nc1ccccc12	10.1 (active)
O=C1O[C@@H](c2ccccc2)[C@@H](c2ccccc2)N2[C@@H](c3ccccc3OCCO)[C@]3(C(=O)Nc4ccc(C#CCCO)cc43)[C@@H](C(=O)NC[C@H](O)c3ccccc3)[C@H]12	1.54
C[C@]1(C(=O)O)c2ccccc2C(=O)N(Cc2cc(F)cc(C(F)(F)F)c2)[C@H]1c1ccc(CO)cc1	2.63

Source: PubChem BioAssay
